Data: PubChem BioAssay AID626 (Vanderbilt High Throughput Screening Facility, 2007)
Hit rate of the full screen: of about 64,000 compounds, about 1,900 (3%) were called active. The sample holds actives, similar compounds and a random draw of the others, so the mix is not that of the screen. A number with no mark means an inactive call.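 How the source made its calls: active means fluorescence rise, raw or as B-score row- and column-corrected plate score, outside the 99.7% band of its plate's samples, either direction; inactive means the rest.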

What follows are compounds tested on Muscarinic acetylcholine receptor M1 (assay: M1 muscarinic receptor agonists, primary screen, CHO-M1 cells, Fluo-4 calcium, agonist mode (AID 626)). Settings: Fluo-4 calcium fluorescence, at 10 µM, stronger effect = higher value.

Row | SMILES | B-score
1 | COc1ccccc1NC(=O)CSc1nc2sc(C)c(C)c2c(=O)n1Cc1ccco1 | -1.75
2 | COC(=O)Nc1ncc(CN2C(=O)c3ccccc3C2=O)s1 | 0.171
3 | COc1ccc(N(C(=O)c2cccnc2)S(=O)(=O)c2ccc3c(c2)n(C)c(=O)n3C)cc1 | 3.89 (active)
4 | CCOc1ccc(CN(Cc2ccco2)C(c2cccs2)c2nnnn2C(C)(C)C)cc1 (stereo unspecified) | 17.1 (active)
5 | O=C1CC(c2ccccc2)CC(O)=C1C=NCCN1CCOCC1 (stereo unspecified) | -1.61
6 | O=C(NCc1ccccn1)c1ccc2nc(-c3ccco3)c(-c3ccco3)nc2c1 | 3.06 (active)
7 | COc1ccccc1NC(=O)CSc1nnc(-c2ccoc2C)n1CCc1ccccc1 | 0.464
8 | CC(C)OCCCNc1ncnc2c1[nH]c1ccc(F)cc12 | 16.6 (active)
9 | O=C(CSc1nc2ccccc2o1)N1CCN(c2ccc(Cl)cc2)CC1 | 20.1 (active)
10 | CCOC(=O)C1CCCN(C(=O)c2ccc(CS(=O)(=O)c3ccc(Br)cc3)o2)C1 (stereo unspecified) | -2.11 (active)
11 | CCn1c(CNc2ccc(OC)cc2)nnc1SCC(=O)c1ccc(OC)cc1 | 0.245
12 | Cc1cc(C)nc(SCc2nnc(SCC(=O)Nc3ncc(C)s3)n2Cc2ccco2)n1 | 0.0432
13 | O=C(Nc1ccccc1-c1nnn(CC(=O)N2CCN(c3ccccc3)CC2)n1)c1cccs1 | -0.15
14 | CN1CCN(c2ccc(NC(=O)COc3ccc(Cl)cc3Cl)cc2)CC1 | -0.55
15 | O=C(OCCO)c1cc(Cl)c(C(=O)OCCO)cc1Cl | 0.283
16 | COc1ccc(C2C(C(=O)N3CCN(c4ccc(OC)cc4)CC3)c3ccccc3C(=O)N2C)cc1 (stereo unspecified) | 4.34 (active)
17 | CN1CCCC(OC(=O)COc2ccc(Br)cc2)C1 (stereo unspecified) | 2.29
18 | CCCN(CCC)CCNC(=O)c1cc2c(C)nc3ccccc3c2o1 | -0.845
19 | O=C(Nc1nc(-c2ccncc2)cs1)C1COc2ccccc2O1 (stereo unspecified) | -1.04
20 | CCOC(=O)c1c(N)c(C#N)nn1-c1ccccc1C(=O)OC | -0.00838
21 | COc1ccc(CNC(=O)c2cc3c(=O)n4ccccc4nc3n(CC3CCCO3)c2=N)cc1 (stereo unspecified) | 0.00619
22 | COC(=O)c1cn(C)c2ccc(S(=O)(=O)N3CC(C)CC(C)C3)cc2c1=O (stereo unspecified) | -0.784
23 | Cc1ccc(-n2ncc3c(N4CCN(c5ccc(F)cc5)CC4)ncnc32)c(C)c1 | -0.824
24 | O=C(CC1NCCNC1=O)Nc1ccc(Oc2ccccc2)cc1 (stereo unspecified) | 1.02

Row | SMILES | B-score
25 | CCOC(=O)C1CCN(C(=O)Nc2ccc(Cl)cc2)CC1 | 0.00389
26 | COc1ccc(-c2c3c(=O)n(C)c(=O)n(C)c3cn2-c2cccc(OC)c2)cc1 | 0.091
27 | O=C(c1cccc(C(=O)N2CCN(c3ccc(F)cc3)CC2)c1)N1CCN(c2ccc(F)cc2)CC1 | 3.5 (active)
28 | CC(=O)Nc1cccc(Oc2cc(C#N)c(C#N)cc2N2CCOCC2)c1 | 0.0039
29 | O=C(Nc1ccc2c(c1)OCCO2)c1ccncc1 | -0.637
30 | Cc1ccc2oc(=O)c3cnn(CC(=O)N4CCCCCC4)c3c2c1 | 0.0625
31 | CCCC(=O)NC(C)C(c1cccs1)N1CCN(c2ccccc2)CC1 (stereo unspecified) | -0.223
32 | OCc1nc(CO)n(Cc2ccccc2)n1 | -0.345
33 | O=C(O)c1ccc(COc2c(F)c(F)cc(F)c2F)o1 | 0.494
34 | CC(C)n1c(SCC(=O)Nc2ccccc2N2CCCCC2)nc2c1c(=O)n(C)c(=O)n2C | 0.367
35 | O=C(Nc1ccc(F)cc1)c1cccnc1N1CCOCC1 | 0.0065
36 | Cc1cccc(C)c1NC(=O)N1CC=C(n2c(=O)[nH]c3ccccc32)CC1 | 1.14
37 | Cc1ccc(SCCN2C(=O)NC(C)(C)C2=O)cc1 | 0.397
38 | CSCCC(NC(=O)c1ccc(=O)n(C)n1)c1nc2ccccc2[nH]1 (stereo unspecified) | -1.57
39 | Cc1ccc(F)cc1NC(=O)c1ccc2c(c1)OCO2 | 0.368
40 | CCOC(=O)C1CCCN(C(=O)Cn2ncc3c(=O)oc4ccc(C)cc4c32)C1 (stereo unspecified) | -0.657
41 | COC(=O)c1ccc(CSc2ccccc2C)o1 | -0.274
42 | CC(=O)Nc1ccc(S(=O)(=O)N2CCN(CCCOc3cc(C)ccc3C)CC2)cc1 | -0.692
43 | CC(=O)OC(C)C[N+](C)(C)C (stereo unspecified) | 53.8 (active)
44 | CCOC(=O)c1c(NC(=O)CSc2nnc(CN3CCOCC3)n2C)sc2c1CCCC2 | 0.743
45 | COc1cc2c(cc1NC(=O)CN1CCN(S(=O)(=O)c3ccc(F)cc3)CC1)oc1ccccc12 | -1.04
46 | CC1=NC2(CCCc3c2no[n+]3[O-])N(O)C1(C)C (stereo unspecified) | -0.303
47 | COc1ccc(S(=O)(=O)N2CCN(C(=O)c3cccs3)CC2)cc1OC | -1.5
48 | O=C(NCc1ccccn1)c1cc2ccccc2oc1=O | -0.243

Row | SMILES | B-score
49 | CCOC(=O)c1ccc(NC(=O)Cn2nnc(-c3ccc(C)cc3)n2)cc1 | -0.837
50 | CCOC(=O)N1CCN(C(=O)CSc2nnc(-c3c[nH]c4ccccc34)n2CCOC)CC1 | 0.791
51 | CC(C)C(NC(=O)OCc1ccccc1)C(=O)OCC(=O)N1C(C)CCCC1C (stereo unspecified) | -0.582
52 | Cc1ccc(-c2noc(CN3CCN(Cc4ccccc4)CC3)n2)cc1 | -0.531
53 | CC(=O)Nc1ccc(S(=O)(=O)NCCc2ccccc2)cc1 | -0.0675
54 | O=C(CNS(=O)(=O)c1ccc(Br)s1)NCc1ccc2c(c1)OCO2 | -0.057
55 | N#CC1=C(N)Oc2c(sc3ccccc23)C1c1ccco1 (stereo unspecified) | 52 (active)
56 | c1ccc2c(c1)OCC(CNc1ncnc3nc[nH]c13)O2 (stereo unspecified) | 104 (active)
57 | Cc1cc(C)c2cc(CN(Cc3cccs3)Cc3nnnn3CC3CCCO3)c(=O)[nH]c2c1 (stereo unspecified) | -0.2
58 | COc1ccc(NC(=O)C2CCCN(S(=O)(=O)c3cccc4cccnc34)C2)cc1 (stereo unspecified) | 0.324
59 | Cc1ccccc1NC(=O)CNc1ccccc1N1CCCCC1 | 1.11
60 | Cc1cccn2c(=O)c3cc(C#N)c(=O)n(CCCN4CCOCC4)c3nc12 | -0.675
61 | O=C(Nc1c(-c2ccccc2)nc2c(Br)cc(Br)cn12)c1ccco1 | 1.35
62 | COc1ccccc1N1CCN(C(=O)c2cn(-c3ccccc3)nc2-c2cccnc2)CC1 | 5.33 (active)
63 | CCOc1ccc(S(=O)(=O)N(CC(=O)O)c2ccccc2)cc1 | 0.254
64 | NC(=S)c1ccc(C(N)=S)o1 | 2.43
65 | COc1ccc(NC(C)=O)cc1NC(=O)CN1CCN(C2c3ccccc3-c3ccccc32)CC1 | 0.8
66 | Cc1cc(NC(=O)COC(=O)c2ccc(F)c(S(=O)(=O)N3CCOCC3)c2)no1 | 0.164
67 | Cc1noc(C)c1C(=O)OCC(=O)/C=C1\N(C)c2ccccc2C1(C)C | -1.21
68 | COc1ccccc1OCCOc1ccc(/C=N/n2cnnc2)cc1 | -1.48
69 | CCC(C)(C)NC(=O)C(c1cccn1C)N(Cc1ccc(C)cc1)C(=O)Cn1nnc2ccccc21 (stereo unspecified) | -0.864
70 | Cn1c(C(=O)NCCc2ccsc2)cc2c(=O)n(C)c3ccccc3c21 | 3.97 (active)
71 | CCCS(=O)(=O)N1CCC(C(=O)NCCc2ccc(OC)c(OC)c2)CC1 | -0.16
72 | Cc1cc(C(F)(F)F)c(C#N)c(SCC(=O)NC2CC2)n1 | 0.0289

Row | SMILES | B-score
73 | Cc1nc2ccccc2c2oc(C(=O)NCCCN3CCC(C)CC3)cc12 | 0.3
74 | COc1ccc(-c2ccc(-c3noc(-c4ccncc4)n3)c(OC)n2)cc1 | -0.565
75 | O=C(NCc1cn2ccsc2n1)Nc1cccc(Cl)c1 | -0.0716
76 | COc1cc(-c2nc(-c3ccncc3)no2)cc(OC)c1OC | -0.116
77 | COc1cc(OC)cc(C(=O)NCCSCc2ccco2)c1 | -0.317
78 | CN1CCN(CC(=O)Nc2sc3c(c2C#N)CCC(C(C)(C)C)C3)CC1 (stereo unspecified) | -0.211
79 | O=C(c1ccco1)N1CCN(C(=O)C2CC(c3ccc(Cl)c(Cl)c3)=NO2)CC1 (stereo unspecified) | -0.464
80 | CCOP1(=O)C=C(C(C)(C)C)OC1c1ccc(F)cc1 (stereo unspecified) | -0.203
81 | CC1(C)CC(O)C(CCC(O)c2ccccc2)C(C)(C)N1 (stereo unspecified) | 2.64
82 | CCC(C)NC(=O)C1CCC(=O)N1Cc1ccc(C)cc1 (stereo unspecified) | -0.196
83 | Cc1ccc(C(=O)Nc2ccccc2C(=O)NC2CCCCC2)cc1S(=O)(=O)N1CCOCC1 | -0.515
84 | CCOC(=O)NCc1ccc2c(c1)OCO2 | 0.801
85 | Cc1ccc2cc(C#N)c(SCC(=O)NCC3CCCO3)nc2c1C (stereo unspecified) | 0.58
86 | Nc1ccc(SCCN2C(=O)c3ccccc3C2=O)cc1 | 13.8 (active)
87 | O=C1NC(Nc2nc3ccccc3s2)(C(F)(F)F)C(=O)N1C1CCCCC1 (stereo unspecified) | -0.752
88 | CC(C)c1nc2oc3c(N4CCN(C)CC4)ncnc3c2c2c1CCC2 | 0.376
89 | COc1ccccc1NC(=O)CSc1nnc(Cn2nnc(-c3ccccc3)n2)n1-c1ccccc1 | 2.12 (active)
90 | COc1cc(C(=O)Nc2nccs2)cc(OC)c1OC | 1.84
91 | CC1CCN(Cc2nc3c(c(=O)n(C)c(=O)n3C)n2CCc2ccccc2)CC1 | 0.945
92 | COC(=O)c1ccc(N(CC(=O)NC2CCCC2)C(=O)CNC(=O)c2ccco2)cc1 | -0.016
93 | O=C(COC(=O)CCc1c[nH]c(=O)[nH]1)Nc1ccccc1Cl | 2.4 (active)
94 | CCOC(=O)c1cc2n(c1N)-c1ccccc1C2=O | 145 (active)
95 | Cc1nn2c(c1-c1ccccc1)N=C(c1ccco1)CC2c1ccccc1 (stereo unspecified) | 5.88 (active)
96 | CCOC(=O)CSC1=C(C#N)C(c2ccco2)C(C(=O)OCc2ccccc2)=C(C)N1 (stereo unspecified) | -0.00433
